Inconclusive results are not listed. A call without a number means that no potency is given here. A number with no mark means an inactive call. Calls of active or inactive are those of the source. The call rests on the fitted dose curve; in most records, active means well fitted inhibition curve with a large enough effect; inconclusive means small, poorly fitted or top-dose-only effect; inactive means flat fitted curve, though single readings scatter.
Potency means the concentration at half of the fitted maximal effect.

This assay can be described thus: P-glycoprotein substrates identified in KB-8-5-11 adenocarcinoma cell line, qHTS therapeutic library screen (AID 1346987). Further: nearly all actives have a fitted effect of over 65% in size. The conditions noted are these: KB-8-5-11 (P-gp overexpressing) viability, CellTiter-Glo, 72 h; series mostly up to 44.5 µM. The method, boiled down:
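Steps: plate 500 KB-8-5-11 cells/well in DMEM + 10% FCS (colchicine removed); pin compounds in dose-response; incubate 72 h, 37 degree C, 5% CO2; add CellTiter-Glo, 5 min; read luminescence.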
On the technique in general: Quantitative high-throughput screening tests each substance at several concentrations.
Consider `COC(=O)c1ccc(OC(CO)C(O)c2ccc(O)c(OC)c2)c(OC)c1` (stereo not drawn), for which the Potency result was “inactive”.
Consider `O=C(O)c1cc2cccc([N+](=O)[O-])c2[nH]1`, for which the Potency entry was “inactive”.
On to `O=C(O)CC(=O)OC[C@H]1O[C@@H](Oc2ccc3c(c2)OC[C@H]2c4cc5c(cc4O[C@@H]32)OCO5)[C@H](O)[C@@H](O)[C@@H]1O`, for which the Potency result was “inactive”.
With `CC(C)=CCC[C@](C)(O[C@@H]1O[C@H](CO)[C@@H](O)[C@H](O)[C@H]1O)[C@H]1CC[C@]2(C)[C@@H]1[C@H](O)CC1[C@@]3(C)CC[C@H](O)C(C)(C)C3[C@@H](O[C@@H]3O[C@H](CO)[C@@H](O)[C@H](O)[C@H]3O[C@@H]3OC[C@@H](O)[C@H](O)[C@H]3O)C[C@]12C` (stereo partly drawn), the activity change, negative = cytotoxicity was -2.05% [at 9.29 µM].
For `CO[C@H]1C[C@@H]2CC[C@@H](C)[C@@](O)(O2)C(=O)C(=O)N2CCCC[C@H]2C(=O)O[C@H]([C@H](C)C[C@H]2CC[C@@H](OP(C)(C)=O)[C@H](OC)C2)CC(=O)[C@H](C)/C=C(\C)[C@@H](O)[C@@H](OC)C(=O)[C@H](C)C[C@H](C)/C=C/C=C/C=C/1C`, the Potency result is “inactive”.
Turning to `CC1OC(OC2C(OC3C(O[C@H]4CC[C@@]5(C)C(CC[C@]6(C)C5C(=O)C=C5C7CC(C)(C)CC(O)[C@]7(C)CC[C@]56C)C4(C)C)OC(C(=O)O)C(O)C3O)OCC(O)C2O)C(O)C(O)C1O` (stereo partly drawn), the activity change, negative = cytotoxicity was 7.36% [at 9.29 µM].
Take `C/C=C/c1ccc(O[C@@H]2O[C@H](CO)[C@@H](O)[C@H](O)[C@H]2O)c(OC)c1`: the Potency result is “inactive”.
On the same count and under the same terms, next, `COCCN1CCN(Cc2ccc(-c3n[nH]c4c3C(=O)c3c(NC(=O)NN5CCOCC5)cccc3-4)cc2)CC1`: 2590 nM (active); `C=CC1C(OC2OC(CO)C(O)C(O)C2O)OC=C(C(=O)OC)C1CC1CC(=O)CC(CCc2ccc(O)cc2)O1` (stereo not drawn): “inactive”; `C=C1CCC[C@]2(C)CC[C@@H](C(=C)C(=O)O)[C@H](O)[C@@H]12`: “inactive”.
As to `CCc1ccc(Cc2ccc3c(c2)[C@]2(OC3)O[C@H](CO)[C@@H](O)[C@H](O)[C@H]2O)cc1`, the Potency entry was “inactive”.
As to `COC(=O)C12C(=O)C(C)=C(O)C1(C)C(C)=CC1C3(CO)CCC(O)C(C)(C)C3CCC12C` (stereo not drawn), the Potency entry was “inactive”.
Take `C/C=C1\[C@H](O[C@@H]2O[C@H](CO)[C@@H](O)[C@H](O)[C@H]2O)OC=C(C(=O)OC)[C@H]1CC(=O)OC[C@H]1O[C@@H](OCCc2ccc(O)cc2)[C@H](O)[C@@H](O)[C@@H]1O`: the Potency entry is “inactive”.
